Screening data: PubChem BioAssay, National Center for Advancing Translational Sciences (NCATS)
SARS PLpro yeast = qHTS of Yeast-based Assay for SARS-CoV PLP; actives 0.19% (n = 330,000); AID 485353, 2010; Potency, µM (titrated, usually from 32.9 µM), for inactives: at the top dose activity, positive = growth rescue, usual class: activators; S. cerevisiae expressing SARS-CoV PLpro, growth rescue; calls by dose curve; also: 0% is about no effect; nearly all actives have a fitted effect of over 55% in size
Pf growth 48h = Primary qHTS for delayed death inhibitors of the malarial parasite plastid, 48 hour incubation; AID 504832, 2011; P. falciparum luciferase growth in erythrocytes, 48 h; Potency, µM (titrated, usually from 28.7 µM), for inactives: at the top dose activity change, negative = inhibition, actives largely listed as inhibitors; actives 5.9% (n = 310,000); also: % is scaled to controls: 0 for no effect and ±100 for the full control effect
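Cell-based growth assay: transgenic P. falciparum expressing firefly luciferase, cultured in red cells within RPMI 1640 containing 0.5% w/v Albumax, 24 mM bicarbonate and gentamycin. A drop in luciferase activity indicates inhibition.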
Pf growth 96h = Primary qHTS for delayed death inhibitors of the malarial parasite plastid, 96 hour incubation; AID 504834, 2011; actives 6.9% (n = 320,000); P. falciparum luciferase reporter growth, 96 h; Potency, µM (titrated, usually from 28.7 µM), without a hit: at the top dose activity change, negative = inhibition, actives largely listed as inhibitors; also: % is scaled to controls: 0 for no effect and ±100 for the full control effect
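Erythrocytes infected with luciferase-expressing P. falciparum were dispensed at 2% hematocrit and 0.05% parasitemia (final), then incubated with compounds 96 hours at 37 C in 5% CO2. Luminescence after detection reagent addition reported growth.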
AMA1-RON2 inh = qHTS for Inhibitors of AMA1-RON; Towards Development of Antimalarial Drug Lead: Primary Screen; AlphaScreen AMA1-biotinylated RON2 peptide binding; Potency, µM (doses to about 58.2 µM), inactives show top-dose activity change, negative = inhibition, usual class: inhibitors; actives 0.2% (n = 360,000); AID 720542, 2013;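 also: 0% = vehicle wells and -100% = peptide control; nearly all actives have a fitted effect of over 45% in size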
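AMA1 (3D7) with his tag at 25 nM final met compounds first, then biotinylated RON2 peptide at 25 nM; detection used donor plus acceptor beads, 10 µg/mL apiece, read by AlphaScreen after 30 min at room temperature.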
HCV inhibitor = qHTS Assay for Inhibitors of Hepatitis C Virus (HCV). Huh7.5.1 HCVcc-Cre infection, luciferase reporter, 44 h. Potency, µM (highest dose often 41.8 µM), for the others: at the top dose activity change, negative = inhibition, actives largely listed as inhibitors. actives 3.4% (n = 340,000). AID 651820, 2012; also: % is scaled to controls: 0 for no effect and ±100 for the full control effect
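Luciferase read-out (15 sec integration) after a 15 min room-temperature substrate step quantifies HCVcc-Cre infection. Cells, 1,000 per well, had compound added 4 h post-plating, then virus at ~0.5 moi, and were cultured 44 h.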
NS1 function inh = qHTS Assay for Inhibitors of Influenza NS1 Protein Function; actives 0.4% (n = 270,000); Potency, µM (top dose mostly 46.1 µM), inactives show top-dose activity, positive = more growth; calls by dose curve; also: actives are rising curves; nearly all actives have a fitted effect of over 50% in size
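A cell-based growth assay was used: compounds that relieve NS1-induced slow growth of budding yeast raise OD600. Assay medium was yeast nitrogen base with ammonium sulphate and -URA supplement, pH 6.0, with 2% galactose.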
An asterisk follows results filed as active; u = inconclusive; x = not tested or not shown; [ ] = remark or other dose. Sampled rows, rich in hits. Any-hit rate of the full collection: about 12%. Unless noted, calls follow the shape of the dose curve; as a rule, active = well fitted curve in the direction sought with a large enough effect; inconclusive = small, poorly fitted or top-dose-only effect, or another doubt; inactive = no such curve, though single readings can be large; an effect the other way counts as inactive or inconclusive. Potency is read from the fitted curve at half-maximal effect.

SMILES	SARS PLpro yeast	Pf growth 48h	Pf growth 96h	AMA1-RON2 inh	HCV inhibitor	NS1 function inh
CCOC(=O)CSc1ncnc2c1sc1nc(N3CCOCC3)c3c(c12)CCCC3	7.4%	x	-11.5%	12.2%	5.0%	5.1%
Cc1cc(Cl)c(S(=O)(=O)N2CCCC2)cc1OCC(=O)NC1CCCCC1	-4.1%	x	0.0828µM*	17.7%	u	-3.9%
O=C(COc1ccc2ccccc2c1)N1CCN(Cc2c[nH]c3ccccc23)CC1	-0.5%	11.7µM*	3.29µM*	-28.9%	u	u
CC(=O)c1sc(N/N=C\c2c(O)ccc3ccccc23)nc1C	x	x	x	62.8%	u	x
CCN(C(=O)CSc1nc2ccccc2c(=O)n1C(C)COC)C1CCS(=O)(=O)C1 (stereo unspecified)	-1.4%	-19.0%	15.9%	-2.6%	21.9%	x
CNCC[C@H](Oc1cccc2ccccc12)c1cccs1	-1.3%	13.5µM*	6.75µM*	-17.2%	u	x
O=C(NCc1ccco1)C1CCN(c2nc3ccccc3n2Cc2ccc(F)cc2)CC1	-1.5%	x	10.4µM*	-1.9%	-11.0%	-58.4%
NC1=NC[C@H](Cc2ccccc2)N1CCCCC1CCCCC1	-5.5%	u	11.7µM*	10.4%	-3.1%[8.37 µM]	-8.2%
Cn1c(=O)c2c(nc(CN3CCC(C(N)=O)CC3)n2Cc2c(F)cccc2Cl)n(C)c1=O	-6.3%	u	10.4µM*	-16.5%	-15.0%	-1.7%
CCN(C(=O)Cn1nc(C)c([N+](=O)[O-])c1C)C1CCS(=O)(=O)C1 (stereo unspecified)	3.2%	-8.9%	25.6%	11.4%	3.6%	x
CCOc1ccc2nc3sc(C(=O)N4CCN(C)CC4)c(N)c3cc2c1	-5.1%	u	x	25.8%	11.2µM*	-3.8%
CC(OC(=O)C1CC1)C(=O)Nc1cc(C(F)(F)F)ccc1Cl (stereo unspecified)	17.4%	-3.8%	-34.4%[5.75 µM]	30.0%	-16.4%	-1.8%
O=S1(=O)C[C@H](N2CCOCC2)[C@@H](COCc2ccccc2)N1	x	x	x	0.4%	x	x
Cn1c(=O)c2[nH]c(CN(Cc3ccccc3)Cc3ccccc3)nc2n(C)c1=O	-1.2%	-7.7%	-28.7%	-0.7%	11.5%	-36.7%
O=C(Nc1ccccc1Cl)c1cc(C2CCCCN2C(=O)CCCc2ccccc2)on1 (stereo unspecified)	x	x	x	3.2%	x	x
CC[C@@H]1CC=C[C@H]2[C@H]1C(=O)N(Cc1ccccc1)[C@H]2c1ccoc1	-10.6%	11.7µM*	u	13.6%	-27.3%	-36.6%
COc1ccc(-c2[nH]ncc2CNCc2cc(C)n(C)n2)c(F)c1	0.7%	18.9%	-6.4%	77.8%	u	-0.1%
CC1CCCN(CCCNC(=O)C2CC(=O)N(c3ccc(F)c(Cl)c3)C2)C1 (stereo unspecified)	-1.3%	14.7µM*	7.8%	-3.6%	u	-2.9%
CCCN1CCC(NC(=O)C2CC=CCC2C(=O)O)CC1 (stereo unspecified)	-2.1%	9.2%	27.3%	-1.8%	9.4%	3.3%
COCCCNc1nc(N)c([N+](=O)[O-])c(NCC2CCCO2)n1 (stereo unspecified)	1.5%	u	u	8.6%	7.9%	5.0%
CC1CC(C)CN(CCCNC(=O)COc2cc(=O)n(C)c3ccccc23)C1 (stereo unspecified)	-15.1%	10.4µM*	-5.3%	1.1%	-6.4%	-4.5%
Cc1oc(-c2ccccc2F)nc1CS(=O)(=O)CC(=O)NCCCN1CCN(C)CC1	5.4%	-2.8%	10.4µM*	-5.6%	1.4%	13.3%
COc1ccc(/C=C2/C(=O)OCc3cc(OC)c(OC)cc32)cc1	-24.1%	-0.2%	-49.6%	9.5%	u	-23.1%
O=C(Nc1ccncc1)Nc1cccc(C(F)(F)F)c1	u	u	u	5.0%	-24.9%	7.9%
CCCCNC(=O)c1cn(C)c2ccc(S(=O)(=O)N3CC(C)CC(C)C3)cc2c1=O (stereo unspecified)	0.0%	-38.6%	18.3%	13.0%	11.2%	4.0%
SMILES	SARS PLpro yeast	Pf growth 48h	Pf growth 96h	AMA1-RON2 inh	HCV inhibitor	NS1 function inh
C=CCN1C(c2cccc(C(F)(F)F)c2)=CS/C1=C(/C#N)c1nnc(N2CCOCC2)n1-c1ccccc1	12.4%	10.4µM*	11.7µM*	-16.4%	u	-13.5%
CCOc1ccccc1Nc1nc(-c2sc(C)nc2C)cs1	3.1%	u	-1.9%	u	u	6.3%
COc1cnc(-c2ccccn2)nc1Sc1c(Cl)cccc1Cl	15.7%	1.65µM*	2.08µM*	52.6%	u	-1.8%
COc1ccc(C(=O)N/N=C\c2ccoc2)cc1	-6.9%	6.2%	4.65µM*	136.1%	24.2%	5.5%
CC1(C(=O)Nc2cccc3cccnc23)CCN1Cc1ccccc1OC(F)F (stereo unspecified)	x	x	x	85.0%	x	x
CCc1cc2c(=O)c(-c3cnn(-c4ccccc4)c3)c(C)oc2c(CN2CCCCC2)c1O	7.7%	14.7µM*	46.9%	-2.4%	u	-1.4%
O=C(Cn1c(=O)n(Cc2ccccc2)c(=O)c2ccccc21)NCc1ccco1	-1.9%	x	-0.5%	23.6%	u	5.0%
CCOC(=O)CSc1nnc(Cn2c(=O)sc3ccccc32)n1-c1ccccc1C	-9.2%	4.2%	14.7µM*	1.8%	8.5%	-2.5%
CSCCC(C(=O)Nc1c(C)cccc1C)n1c(-c2cc(C)cs2)nc2ccccc21 (stereo unspecified)	x	x	x	5.6%	x	x
c1ccc(CCn2nnnc2C(c2cccnc2)N2CCOCC2)cc1 (stereo unspecified)	0.8%	-13.6%	2.62µM*	-4.3%	15.8%	x
CCCCn1c(N)c(N(CCOC)C(=O)c2cc(=O)[nH]c3ccccc23)c(=O)[nH]c1=O	-2.0%	10.2%	17.4%	8.2%[11.6 µM]	2.7%	x
COc1cc(Br)cc(/C=C/c2ccc3cccc(O)c3n2)c1O	-0.4%	-12.5%[0.00184 µM]	10.3%	117.0%	u	7.7%
COc1ccc(-c2nonc2NC(=O)c2ccco2)cc1OC	2.7%	u	u	8.9%	7.4%	9.1%
O=C(CSc1nc2c(c(=O)n1-c1ccc(Cl)cc1)SCC2)Nc1nccs1	5.3%	5.22µM*	-7.8%	8.4%	1.7%	-21.4%
COc1cccc(NC(=S)N2CCN(S(=O)(=O)c3ccc(F)cc3)CC2)c1	1.7%	1.85µM*	u	-0.5%	10.9%	-1.4%
COC(=O)C1CN(C#N)N(c2ccc(Cl)cc2)C12c1ccccc1-c1ccccc12 (stereo unspecified)	-81.1%	3.29µM*	18.0%	-9.3%	3.98µM*	29.9%
Clc1ccc(CSc2snnc2-c2ccccc2)cc1	-4.7%	13.1µM*	u	35.1%	-11.3%	-9.8%
